Hits are enriched below; roughly 2.6% of the tested compounds scored in any of these assays.
CCT chaperon mod: changes cytosolic chaperonin activity; purified chaperonin ATPase assay, HTRF ADP detection, 30 min; activity change, % (concentration not given with the values), hits read low; hit rate 0.3% among 360,000; AID 651819; in the data active means activity change below about -30%
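TRiC (40 or 20 nM final, by batch activity) in 30 mM Tris pH 7.4, 100 mM KCl, 5 mM MgCl2, 1 mM DTT was treated with compound at 76 uM single dose, then 10 uM ATP, 30 min at 37 °C. ADP was read by HTRF Transcreener.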
Nrf2 ARE act: activators of Nrf2 (ARE) signaling | Potency, µM (top dose mostly 46.1 µM), most hits filed as activators | hit rate 0.31% among 410,000 | AID 624171 | AREc32 ARE-luciferase reporter (MCF7-derived line), luminescence, 24 h; further: nearly all actives have a fitted effect of over 65% in size
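ARE activation measured as luciferase luminescence (Steady-Glo, 30 min RT) in AREc32_Fluc cells after 24 hr compound exposure at 37 deg C, 5% CO2; cells seeded overnight at 1000/well in OPTI-MEM, 5% FBS.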
A549 tox: A549 cytotoxicity, counter-screen for Nrf2 inhibitors; A549 ARE-Fluc cells, CellTiter-Fluor viability, 18-24 h; Potency, µM (top dose mostly 46 µM), most hits filed as inhibitors; hit rate 0.16% among 390,000; AID 504648
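A549 ARE_Fluc cells in 5% FBS OPTI-MEM were exposed to compounds in concentration-response for 18-24 h at 37 deg C. Viability was read by CellTiter-Fluor fluorescence (Ex 405/Em 525) after 30 min, before the luciferase read.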
TCR activator: T cell receptor activation; primary human leukocytes, anti-CD3, IL-2 HTRF, 48 h; Potency, µM (highest dose often 9.22 µM), actives largely listed as activators; 330,000 tested, under 10 active
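HTRF read-out of IL-2 secretion: europium cryptate donor excited at 320nm, d2 acceptor emission at 665nm. Cells were primary human leukocytes incubated 48 hr with compounds and a-CD3 beads, supplying TCR signal only.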
AT treatment: candidate therapy for ataxia-telangiectasia. F2112 A-T fibroblasts, KAP-1 phosphorylation AlphaLISA; neocarzinostatin DNA damage 30 min before lysis. Potency, µM (titrated, usually from 57.5 µM), actives largely listed as activators. hit rate 0.19% among 320,000; further: nearly all actives have a fitted effect of over 45% in size
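hTERT-immortalized A-T patient fibroblasts (F2112), 500 cells/well in OPTI-MEM, 1% FBS, got compounds for 60 min, then NCS for 30 min at 37C. Lysates were then assayed for phospho-KAP-1 by AlphaLISA (anti-pKAP1 donor, anti-KAP1 acceptor beads), 6 hr at 25C.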
Nrf2 inh: Nrf2 pathway inhibition; A549 ARE-Fluc reporter, luciferase luminescence, 18-24 h; Potency, µM (top dose mostly 46 µM), actives largely listed as inhibitors; hit rate 2.1% among 360,000; AID 504444; further: nearly all actives have a fitted effect of over 60% in size
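A549 ARE_Fluc cells (5000/well, 5% FBS OPTI-MEM) pre-incubated 2 h, then treated with compounds 18-24 h at 37C/5% CO2 in concentration-response. CellTiter-Fluor viability read first; BugLite luciferase luminescence after 15 min at room temperature gives Nrf2 activity.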
Hits are given with their value; i = inactive; ? = inconclusive; nt = no result given. Unless noted, the call rests on the fitted dose curve; in most records, active means well fitted curve in the direction sought with a large enough effect; inconclusive means small, poorly fitted or top-dose-only effect, or another doubt; inactive means no such curve, though single readings can be large; an effect the other way counts as inactive or inconclusive.

SMILES | CCT chaperon mod | Nrf2 ARE act | A549 tox | TCR activator | AT treatment | Nrf2 inh
CCc1noc(C)c1C(=O)Nc1cccc(S(=O)(=O)N(C)c2ccccc2)c1 | i | i | i | i | i | i
C/C(CS(=O)(=O)c1ccccc1)=N\O | i | i | i | i | i | i
COc1ccc(CNC(=O)c2cc3c(=O)n(Cc4cccnc4)ccc3nc2C)cc1 | nt | i | i | nt | nt | i
O=C(CNc1cccc(S(=O)(=O)N2CCCC2)c1)Nc1ccc(F)c(F)c1 | i | i | i | i | i | 26µM
COc1ccc(Cn2c(-c3ccc(C)cc3)c[n+]3ccccc23)cc1 | i | i | i | i | i | 0.73µM
O=S(=O)(c1ccccc1)C1(S(=O)(=O)c2ccccc2)CCCC1 | i | i | i | nt | i | i
O=C(Cc1csc(-c2ccc(F)cc2)n1)Nc1cccc(S(=O)(=O)NC2=NCCC2)c1 | i | i | i | i | i | ?
COc1ccc(-n2c(C)c(C)c3c(NCCN(C)C)ncnc32)cc1 | i | i | i | i | 7.08µM | i
Cc1onc(-c2ccccc2Cl)c1C(=O)NCc1ccccc1F | i | i | i | i | i | i
CCOC(=O)c1c(NC(C)=O)c2c3c(sc2n1Cc1nc(-c2ccccc2OCC)oc1C)CCCC3 | nt | i | i | nt | nt | i
Cc1sc(NC(=O)/C=C/C(=O)O)c(C(N)=O)c1-c1ccc(C(C)(C)C)cc1 | i | 13µM | i | i | i | i
CCOC(=O)c1c(C)[nH]c(C)c1C(=O)Cn1nnc(-c2ccccc2C)n1 | i | i | i | i | i | 13µM
CC(C)(C)C(=O)N1CCN(c2ccnc3cc(Cl)ccc23)CC1 | i | i | i | i | i | 8.2µM
CCCN1C(C(=O)c2ccccc2)=C(OC(=O)c2ccc(C)cc2)c2ccccc2S1(=O)=O | nt | i | ? | nt | nt | 23µM
Cn1c(=O)cc(SCC(=O)Nc2cccnc2)c2ccccc21 | i | i | i | i | i | ?
COc1ccc(-c2cnc(C)o2)cc1S(=O)(=O)Nc1cccc(C(F)(F)F)c1 | nt | i | i | nt | nt | nt
COc1cccc(/C=C/c2ccc3cccc(O)c3n2)c1 | i | ? | i | i | i | ?
COc1ccccc1-c1nc(SCC(=O)c2ccc(Cl)cc2)n[nH]1 | nt | i | i | nt | nt | i
C=CCn1c(SCC(=O)Nc2ccc(N3CCOCC3)cc2)nnc1-c1ccco1 | i | i | i | i | 25µM | i
COc1ccc(NC(=S)NC(=O)/C=C/c2cccs2)cc1 | i | i | i | i | i | i
CCC(C)NC(=O)c1ccc(-n2c(-c3ccccc3)cc3c2CCCC3)cc1 (stereo not given) | nt | ? | i | nt | nt | 18.4µM
C=CCOc1c(Br)cc(CNc2ccc(NC(=O)CCC)cc2)cc1OCC | i | i | i | i | i | 14.6µM
Cc1cc(C)c(C#N)c(SCC(=O)c2ccccc2)n1 | i | 2.82µM | i | i | i | i
O=C(C1CCCCC1)N1CCN(c2ccnc3cc(Cl)ccc23)CC1 | i | i | i | i | i | 20.6µM
O=C(O)CCN1C(=O)c2ccc(NC(=O)Cc3ccc(Cl)cc3)cc2C1=O | -32 | i | i | i | i | i
SMILES | CCT chaperon mod | Nrf2 ARE act | A549 tox | TCR activator | AT treatment | Nrf2 inh
CCC(NS(=O)(=O)c1cnn(CC)c1)c1ccccc1 (stereo not given) | i | i | i | i | i | i
Oc1ccc(/C=N/Nc2nc(N3CCCCCC3)nc(N3CCCCCC3)n2)c(O)c1 | i | i | i | i | i | 14.6µM
O=C1NC(=O)N(C2CCCCC2)CC1Br (stereo not given) | i | i | i | i | nt | i
O=C(O)c1ccc(Nc2ncc([N+](=O)[O-])cc2[N+](=O)[O-])cc1 | i | i | 18µM | i | i | i
N#Cc1ccccc1S(=O)(=O)N1CCN(S(=O)(=O)c2ccc3c(c2)OCCO3)CC1 | nt | nt | i | nt | nt | i
CCCCn1c(CCC)nc([N+](=O)[O-])c1Sc1ccc(Cl)cn1 | i | 11µM | i | i | i | ?
Cc1ccc(C(=O)OCc2c(C)noc2C)cc1NC(=O)c1ccco1 | i | 4µM | i | i | i | i
C=CS(=O)(=O)c1ccc(Oc2ccc(S(=O)(=O)C=C)cc2)cc1 | -45 | i | ? | i | i | 18µM
Cc1noc(C)c1NC(=O)Nc1ccc2c(c1)C(=O)N([C@H](C)CO)C[C@H](C)[C@@H](CN(C)S(=O)(=O)c1c(C)noc1C)O2 | i | i | i | i | i | i
O=[S+]([O-])(c1ccc2c(c1)OCCO2)N1CCN([S+](=O)([O-])c2cc(Cl)ccc2F)CC1 | nt | nt | i | nt | nt | i
CCOC(=O)c1cc(C)n(Cc2cccc(OC)c2OC)c1C | i | i | i | i | i | 23µM
Cn1ccc2c(-c3ccc(CO)cc3)cc3c(c21)C1CCC3C1 (stereo not given) | i | i | nt | nt | nt | nt
O=C(CCS(=O)(=O)c1ccc2c(c1)NC(=O)CO2)NCc1ccccc1 | -64 | i | i | i | i | ?
C/C(=N\NC(=O)c1ccc(Cl)cc1)c1ccccn1 | i | ? | ? | i | i | 3.7µM
COc1ccc(/C(N)=N/OC(=O)Cc2ccc(OC)c(OC)c2)cc1 | i | i | i | i | i | 15µM
O=C(Nc1ncnc2sc3c(c12)CCCCC3)c1ccccc1 | i | i | i | i | i | i
Cc1cc2ccccc2n1CCNC(=O)COc1ccccc1 | -32 | i | i | i | i | i
COc1ccccc1CNC(=O)c1cnc2c(-c3ccccc3)c(C)nn2c1C | nt | i | i | nt | nt | i
COc1cc(C2C=C(C34CC5CC(CC(C5)C3)C4)NC(=S)N2)cc(OC)c1OC (stereo not given) | i | i | i | i | i | 23.1µM
COc1cc(CNc2ncnc3c2ncn3[C@H]2CN(Cc3cccc(C(F)(F)F)c3)C[C@@H](COC(C)=O)O2)cc(OC)c1OC | i | i | nt | nt | nt | nt
CN1CCN(C(=O)c2ccc(S(=O)(=O)Nc3ccccc3)cc2)CC1 | i | i | i | i | i | i
CCCCc1nc2cc(C(=O)N3CCCC(OCCC)C3)ccc2o1 (stereo not given) | i | i | i | i | i | ?
O=C1/C(=C/C=C/c2ccco2)SC(=S)N1c1ccc(O)cc1 | i | 10µM | i | i | i | i
CCOC(=O)c1c(C)[nH]c(C)c1C(=O)COC(=O)COc1ccc(Cl)c(C)c1 | i | i | i | i | i | i
O=c1c2ccccc2nc(COc2ccccc2)n1/N=C/c1ccc(O)cc1O | i | i | i | i | i | 26µM
CC1CC(C)CN(S(=O)(=O)c2ccc(Oc3ccc([N+](=O)[O-])cc3)cc2)C1 (stereo not given) | i | i | i | i | i | 23µM
COc1ccc(NC(=O)C2(C)CCN2CC2CCCCC2)cc1OC (stereo not given) | i | i | nt | nt | nt | nt
CC(C)Cc1ccc(CN2CCCC(NC(=O)c3ccnn3C)C2)cc1 (stereo not given) | i | i | i | i | i | 13µM

Compound activity: PubChem BioAssay, National Center for Advancing Translational Sciences (NCATS)
